HP1b chromo inh: blocks HP1-beta chromodomain binding to methylated histone tails | P83916 | AlphaScreen HP1-beta / biotin-H3K9me3 peptide binding | Potency, µM (top dose mostly 114 µM), for the others: at the highest dose activity change, negative = inhibition, usual class: inhibitors | 0.56% of 390,000 active; further: nearly all actives have a fitted effect of over 70% in size
Target sequence (P83916 whole entry, looked up): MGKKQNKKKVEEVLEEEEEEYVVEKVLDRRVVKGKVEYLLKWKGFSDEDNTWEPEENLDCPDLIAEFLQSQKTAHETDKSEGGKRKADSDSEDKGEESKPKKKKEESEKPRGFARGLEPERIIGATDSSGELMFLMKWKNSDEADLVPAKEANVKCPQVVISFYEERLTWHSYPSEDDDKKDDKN
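Compound inhibition of the preformed complex between 50 nM HP1-beta and 50 nM biotinylated H3K9me3 peptide was read by AlphaScreen. Buffer was PBS pH 7.4 with 0.01% Tween-20. Incubations ran 30 min at room temperature, with 10 ug/mL donor/acceptor beads.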
G9a block: blocks human histone lysine methyltransferase G9a | AID 504332 | 8.8% of 350,000 active | Q96KQ7 | G9a H3K9 monomethylation, AlphaScreen, 2 h | Potency, µM (highest dose often 102 µM), inactives show at the highest dose activity, negative = inhibition, actives largely listed as inhibitors; further: on the % scale 0 is the no-effect control and ±100 the full control effect; nearly all actives have a fitted effect of over 75% in size
Target sequence (Q96KQ7 913-1193 limits assumed): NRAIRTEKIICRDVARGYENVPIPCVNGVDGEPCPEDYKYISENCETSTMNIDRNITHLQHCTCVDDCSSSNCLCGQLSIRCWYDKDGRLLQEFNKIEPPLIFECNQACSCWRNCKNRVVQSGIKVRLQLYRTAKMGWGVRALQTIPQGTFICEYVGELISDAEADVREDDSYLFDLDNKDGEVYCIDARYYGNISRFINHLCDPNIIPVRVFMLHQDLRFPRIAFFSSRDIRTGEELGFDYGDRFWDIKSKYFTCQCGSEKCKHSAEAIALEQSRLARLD
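Compounds were preincubated with 20 nM G9a for 15 min, after which biotinylated H3K9 peptide (500 nM) and SAM (20 uM) started a 2 h room-temperature reaction. Monomethylated product was quantified by antibody-based AlphaScreen chemiluminescence.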
Sfp inh: blocks B. subtilis Sfp PPTase activity; Potency, µM, for the others: largest response in the series, negative = inhibition, actives largely listed as inhibitors; Biochemical Sfp PPTase activity, qHTS; 3.5% of 310,000 active; AID 1490;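 further: the enzyme is Sfp with the accession as filed and its product quenches rhodamine fluorescence; 0% = enzyme reaction without inhibitor and -100% = no enzyme wells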
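Buffer: 50 mM Hepes-Na pH 7.6, 10 mM MgCl2, 0.01% Nonidet P-40, 0.01% BSA. Enzyme 15 nM, pre-exposed to compound 15 min; substrates then added and fluorescence change tracked over 30 min.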
L3MBTL1 block: L3MBTL1 (human) inhibition; AlphaScreen L3MBTL1–H3K9me1 peptide binding; Q9Y468; 0.66% of 230,000 active; Potency, µM (doses to about 57.1 µM), without a hit: top-dose activity, negative = inhibition, usual class: inhibitors; further: on the % scale 0 is the no-effect control and ±100 the full control effect; nearly all actives have a fitted effect of over 60% in size
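First, the protein-peptide complex forms for 30 min at room temperature (L3MBTL1 50 nM, biotinylated H3K9me1 peptide 75 nM). Next, compounds are pin-transferred and incubated 30 min. Finally, AlphaScreen beads are added and read after 30 min.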
BAZ2B block: inhibitors of human BAZ2B bromodomain; Q9UIF8; AID 504333; Potency, µM (top dose mostly 114 µM), inactives show at the highest dose activity change, negative = inhibition, hits mostly inhibitors; AlphaScreen BAZ2B-H3K14Ac peptide displacement; 4.4% of 360,000 active; further: on the % scale 0 is the no-effect control and ±100 the full control effect; nearly all actives have a fitted effect of over 60% in size
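AlphaScreen displacement: compounds (up to 110uM) incubated 30 min at room temperature with a preformed 50 nM BAZ2B/50 nM biotinylated H3K14Ac peptide complex in PBS pH 7.4 with Tween-20. Donor and acceptor beads at 10 ug/mL final added, 20 min light-protected before reading.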
JMJD2A Tudor: blocks the human JMJD2A Tudor domain; AlphaScreen JMJD2A-Tudor / H3K4me3 peptide binding; Potency, µM (series often up to 114 µM), for inactives: at the highest dose activity change, negative = inhibition, usual class: inhibitors; 4.4% of 390,000 active; AID 504339; further: on the % scale 0 is the no-effect control and ±100 the full control effect; nearly all actives have a fitted effect of over 50% in size
* marks the source's active call; other numbers are inactive results; ? = inconclusive; · = no result shown; ! = a repeat was not active; [ ] = another dose, or the depositor's remark. Shown are actives, neighbours in structure and some others; about 12% of the full set was active somewhere. The call rests on the fitted dose curve; in most records, active means well fitted curve in the direction sought with a large enough effect; inconclusive means small, poorly fitted or top-dose-only effect, or another doubt; inactive means no such curve, though single readings can be large; an effect the other way counts as inactive or inconclusive. Potency means the concentration at half of the fitted maximal effect.

SMILES	HP1b chromo inh	G9a block	Sfp inh	L3MBTL1 block	BAZ2B block	JMJD2A Tudor
Cc1ccccc1-n1c(SCC(=O)N2CCN(c3ccccc3)CC2)nnc1-c1ccncc1	20.1%	44.7µM*	-8.8%	4.0%	11.6%	-22.2%
Cc1ccc(Nc2nc(-c3ccccc3)c(CC(=O)O)s2)cc1	-23.0%	44.7µM*	0.3%	11.1%	-26.7%	2.3%[11.4 µM]
COc1ccc(CCC(=O)NCc2ccc3c(c2)CCN3C(=O)c2ccc(C)cc2)cc1	26.2%	-0.8%[59 µM]	·	·	-4.3%	-23.7%
COc1cc(-c2noc(-c3ccccc3C(=O)NCc3ccco3)n2)cc(OC)c1OC	-3.8%	39.8µM*	19.5%	-2.5%	-23.8%	-16.0%
O=C(Nc1ccc2ccccc2c1)c1cn(-c2ccccc2)nc1-c1cccs1	9.2%	14.1%[0.501 µM]	-5.0%	-1.7%	2.5%	-14.9%
CSCC[C@H](N)C(=O)N[C@@H](CCCN=C(N)N)C(=O)N[C@@H](CC(C)C)C(=O)N[C@@H](Cc1ccccc1)C(=O)N[C@H](C(=O)O)C(C)C	·	·	-1.4%	·	·	·
CC(NC(=O)c1ccccc1)c1nc2ccccc2n1Cc1ccccc1F (stereo not drawn)	·	50.1µM*	5.7%	-5.5%	-35.0%[57.1 µM]	·
Cc1ccc(C)c(N(C(=O)CS(=O)CC(=O)Nc2ccc3c(c2)OCO3)C(C)C(=O)NC2CCCC2)c1 (stereo not drawn)	41.3%	?	13.0%	-6.7%	-3.8%	-10.8%
CCN(CC)c1nc2ccccc2[nH]c1=O	38.5%	31.6µM*	8.0%	-1.5%	2.1%	-3.5%
O=C(NN1C(=O)/C(=C/c2ccc(O)cc2)SC1=S)c1cccc(O)c1	-14.9%	44.7µM*	27.2%	-10.1%	?	?
c1ccc(Nc2nc(CSc3ncn[nH]3)cs2)cc1	14.2%	22.4µM*	-38.9%	·	-27.9%	3.3%[57.1 µM]
S=c1[nH]c2cc3ccccc3cc2[nH]1	1.2%	2.24µM*	56.2µM*!	32.5%	-17.8%	-23.3%
C/C(CC(=O)Nc1ccc(N(C)C)cc1)=N\NC(=O)c1ccncc1	17.3%	35.5µM*	-5.4%	-16.7%	-32.9%	-11.7%
CCOc1ccccc1NC(=O)Cn1c(=O)nc(-c2ccccc2F)c2cc(Cl)ccc21	10.1%	6.1%[59 µM]	·	·	-8.4%	-7.0%
CCOC(=O)c1cnc2ccc(C)cc2c1Nc1ccc(N(CC)CC)cc1	10µM*	4.47µM*	·	·	3.55µM*	12.6µM*
CN1CCN(c2nc3c(c(=O)n(C)c(=O)n3C)n2Cc2cccc(Br)c2)CC1	26.0%	·	13.6%	-2.0%	3.2%	-10.3%
CC(C)c1ccc(CN2CCN(C(=O)CCl)CC2)cc1	39.0%	?	9.0%	5.7%	-36.7%	-1.6%
COc1ccc(NC(=S)NC(NC(C)=O)C(Cl)(Cl)Cl)c([N+](=O)[O-])c1 (stereo not drawn)	?	11.2µM*	-17.0%	3.3%	-6.3%	-25.6%
CS(=O)(=O)N(CC(=O)NC1CCCCC1)Cc1ccc(F)cc1	51.6%	-3.2%	15.9%	3.2%[11.4 µM]	-17.9%	7.5%[11.4 µM]
Cc1cccc(NC(=O)NNS(=O)(=O)c2ccc(F)cc2)c1	19.3%	20.2%[59 µM]	24.5%	5.2%	0.5%	-15.6%
S=c1[nH]ncn1/N=C/c1ccc(N2CCOCC2)cc1	34.7%	1.78µM*	?	·	-1.9%	2.82µM*
Cc1ccc(S(=O)(=O)N2CCCC2C(=O)Nc2ccc(Br)cc2)cc1 (stereo not drawn)	63.8%	16.9%[59 µM]	·	·	6.9%	0.0%
CCOC(=O)C1=C(C)N(c2ccccc2)C(=O)/C1=C\c1cccs1	28.2µM*	?	15.1%	-16.5%	10µM*	?
COc1ccc(S(=O)(=O)NCCN2CCOCC2)c2ccccc12	14.5%	28.2µM*	-8.4%	-1.9%	-28.4%	-23.6%
COc1ccc(CN2CCN(C(C)C(=O)NC(C)c3ccc(F)cc3)CC2)cc1F (stereo not drawn)	22.5%	-1.9%	-3.7%	·	-3.7%	-7.4%
SMILES	HP1b chromo inh	G9a block	Sfp inh	L3MBTL1 block	BAZ2B block	JMJD2A Tudor
CNC(=O)C1CCC(Cn2c(=O)c3sccc3n(CC(=O)Nc3cc(C)cc(C)c3)c2=O)CC1 (stereo not drawn)	32.5%	-3.6%[59 µM]	·	·	-2.2%	-5.7%
O=C(N/N=C\c1ccc(-c2ccccc2[N+](=O)[O-])o1)C1COc2ccccc2O1 (stereo not drawn)	-28.8%	28.2µM*	2.4%	-15.3%	?	?
COc1ccccc1CNc1ccnc(-c2ccc3c(c2)OCO3)n1	·	·	50.1µM*	·	·	·
CCc1cccc(NC(=O)Cn2c(=O)n(Cc3ccccc3)c(=O)c3c2c2cc(OC)ccc2n3C)c1	17.9%	-8.3%[59 µM]	·	·	-14.6%	-8.6%
C=CCc1cccc2cc(C(=O)N3CCN(C(=O)c4ccco4)CC3)c(=O)oc12	28.1%	44.7µM*	0.8%	-2.0%	6.4%	-2.8%
O=C(CC(c1cccs1)N1Cc2ccccc2C1=O)Nc1ccccc1 (stereo not drawn)	18.0%	-6.5%[59 µM]	·	·	-3.4%	-10.0%
Cc1c(C(=O)OCC(=O)Nc2ccc(N3CCOCC3)cc2)oc2ccccc12	0.6%	16.1%[0.501 µM]	·	-9.8%	9.9%	-16.4%
CSc1nnc(-c2ccco2)c(-c2ccco2)n1	?	?	10µM*	·	20µM*	-6.9%[11.4 µM]
S=c1[nH]cnc2sc(-c3ccccc3)cc12	16.4%	35.5µM*	12.9%	·	-3.9%	-21.4%
Clc1ccc2nc(-c3cccs3)c(Nc3ccc4c(c3)OCCO4)n2c1	82.7%	4.1%[59 µM]	·	·	-1.2%	-3.4%
CCOc1ccccc1N(CC)C(=O)c1cc2c(=O)n(CC)c3ccccc3c2s1	34.1%	8.5%[59 µM]	·	·	5.7%	-27.9%
O=C(Cn1ncn2c(cc3ccccc32)c1=O)NCc1ccco1	7.3%	?	22.4µM*	?	50.1µM*	?
CC(=O)Nc1sc(NC(=O)c2ccc(Cl)cc2)nc1-c1cccs1	6.5%	·	0.8%	-2.5%	-2.8%	-5.5%
O=[N+]([O-])c1ccccc1S(=O)(=O)N1CCCCC1	26.2%	13.8%[59 µM]	-1.0%	3.4%	-8.0%	-12.9%
COc1ccc(N=Nc2c(C)[nH]c3ccccc23)cc1	?	·	·	·	·	50.1µM*
COc1cc(OC)c2c(C)cc(=O)oc2c1C(CCN1CCCC(C)C1)c1ccc(N(C)C)cc1 (stereo not drawn)	?	·	-16.8%	·	·	28.2µM*

Screening results (PubChem)
